The inhibition is the drop in the measured response relative to a control, in per cent.

Values joined by “and” are separate entries in the source; they are usually repeats but may differ in a detail not shown here. Equal values may be shown once. Results filed as inconclusive are left out. Active and inactive are the calls of the source.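 The calls were made as follows, unless noted: active = inhibition above 50%, about 3 SD of the validation set; inactive = the rest.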

A short description of assay [1]: rapamycin-like changes in RPL19A-GFP expression – cell-based, S. cerevisiae, multiplex flow cytometry, primary screen (AID 1862; in the data active = percent of DMSO control GFP below about 86%;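 also: lower values mimic rapamycin by blocking the RPL19A rise seen in DMSO cells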). The conditions noted are these: S. cerevisiae RPL19A-GFP strain, flow cytometry fluorescence, 3 h; at 10 µM; stronger effect = lower value.
A short description of assay [2]: TOR pathway GLN3 branch reporter MEP2-GFP changes – S. cerevisiae, multiplex flow cytometry, primary screen (AID 1867;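 active = GFP response, as percent of the DMSO control, above the screen-wide mean plus 3 SD, about 139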;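 also: median GFP channel fluorescence of barcode-gated MEP2-GFP cells measured by flow cytometry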). The conditions noted are these: S. cerevisiae MEP2-GFP strain, 3 h, at 10 µM, stronger effect = higher value, 100% means same as DMSO wells. (A flow cytometer gives signals particle by particle.)
Assay [3] can be described thus: TOR pathway RTG branch CIT2 reporter changes – S. cerevisiae, GFP fusion, multiplex flow cytometry, primary screen (AID 1870;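 active = percent response above a set limit, the screen-wide mean plus 3 SD, cut at about 130% in these data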;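 also: barcoded CIT2-GFP strain pooled with four other GFP strains with rapamycin as positive control; median GFP fluorescence per well over plate mean of DMSO wells so 100% = DMSO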). The conditions noted are these: S. cerevisiae CIT2-GFP expression, 3 h, at 10 µM, stronger effect = higher value.
A short description of assay [4]: TOR pathway LAP4-GFP level changes – S. cerevisiae, multiplex flow cytometry, primary screen (AID 1873;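 active = GFP signal, as percent of the solvent control, above the screen mean plus 3 SD, about 149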). The conditions noted are these: S. cerevisiae LAP4-GFP expression, 3 h, at 10 µM, stronger effect = higher value.
The nature of assay [5]: yeast AGP1-GFP level changes, GLN3 branch – cell-based, multiplex flow cytometry, S. cerevisiae, primary screen (AID 1887;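 active = GFP signal above the screen-wide mean plus 3 SD, that is over about 124.5% of the solvent control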;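 also: AGP1-GFP fusion strain of S. cerevisiae within a five-strain barcoded multiplex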). The conditions noted are these: 3 h, at 10 µM, stronger effect = higher value.
Assay [6] is described as follows: reduced mouse 2C T cell binding to pMHC/ICAM-1 vesicles – MLPCN validation set, flow cytometry, LFA-1/ICAM-1 modulator project, pilot screen (AID 2523;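 active = response below a set limit, under 55% cells CD8-positive and vesicle-bound, and CD8 cells' 90th-percentile brightness under 279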;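 as to vesicle binding response: mean PE anti-B7-1 fluorescence of CD8+ cells relative to row control; 100% = QL9-loaded vesicles with DMSO vehicle in the same plate row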). The conditions noted are these: 2C mouse CD8+ T cells, at 7 µM, stronger effect = lower value; double positive events: measured here: CD8+/vesicle+ event percentage.
In assay [7] the target is Integrin beta-1 (Homo sapiens) + Integrin alpha-4 (Homo sapiens) (UniProt P13612+P05556). Put plainly: alpha4beta1 integrin LIBS antibody binding reduction – U937 cells, HUTS-21 mAb, flow cytometry, validation set, VLA-4 allosteric modulator project, pilot screen (AID 2674).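 Also: antibody binding induced by the VLA-4 ligand LDV present at three times its Kd; 0% = LDV ligand with antibody and no compound and 100% = antibody without LDV.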 The conditions noted are these: HUTS-21 LIBS mAb binding, at 6.7 µM, stronger effect = higher value, binding induced by LDV ligand.
Integrin beta-1 (Homo sapiens) + Integrin alpha-4 (Homo sapiens), sequence (P05556 whole entry, looked up): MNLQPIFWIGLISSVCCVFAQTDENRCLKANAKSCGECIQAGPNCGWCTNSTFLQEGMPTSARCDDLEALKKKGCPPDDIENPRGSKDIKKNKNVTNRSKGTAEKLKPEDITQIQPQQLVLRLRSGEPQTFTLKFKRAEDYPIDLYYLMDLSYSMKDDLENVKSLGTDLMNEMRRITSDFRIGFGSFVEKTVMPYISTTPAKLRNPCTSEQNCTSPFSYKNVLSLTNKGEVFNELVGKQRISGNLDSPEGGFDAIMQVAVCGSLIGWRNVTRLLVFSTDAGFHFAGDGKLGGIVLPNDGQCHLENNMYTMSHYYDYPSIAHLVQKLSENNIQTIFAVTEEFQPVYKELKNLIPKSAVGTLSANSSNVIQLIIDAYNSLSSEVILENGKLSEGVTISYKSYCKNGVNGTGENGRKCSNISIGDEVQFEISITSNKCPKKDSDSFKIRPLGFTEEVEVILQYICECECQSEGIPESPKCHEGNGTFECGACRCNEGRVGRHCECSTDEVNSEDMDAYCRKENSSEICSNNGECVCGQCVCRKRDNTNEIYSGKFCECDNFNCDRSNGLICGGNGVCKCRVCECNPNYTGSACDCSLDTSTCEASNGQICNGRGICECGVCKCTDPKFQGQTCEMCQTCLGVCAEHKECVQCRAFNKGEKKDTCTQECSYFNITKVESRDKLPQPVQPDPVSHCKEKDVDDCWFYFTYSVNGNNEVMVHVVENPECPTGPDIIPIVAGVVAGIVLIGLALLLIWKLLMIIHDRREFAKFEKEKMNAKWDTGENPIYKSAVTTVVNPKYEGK
Integrin beta-1 (Homo sapiens) + Integrin alpha-4 (Homo sapiens), sequence (P13612 whole entry, looked up): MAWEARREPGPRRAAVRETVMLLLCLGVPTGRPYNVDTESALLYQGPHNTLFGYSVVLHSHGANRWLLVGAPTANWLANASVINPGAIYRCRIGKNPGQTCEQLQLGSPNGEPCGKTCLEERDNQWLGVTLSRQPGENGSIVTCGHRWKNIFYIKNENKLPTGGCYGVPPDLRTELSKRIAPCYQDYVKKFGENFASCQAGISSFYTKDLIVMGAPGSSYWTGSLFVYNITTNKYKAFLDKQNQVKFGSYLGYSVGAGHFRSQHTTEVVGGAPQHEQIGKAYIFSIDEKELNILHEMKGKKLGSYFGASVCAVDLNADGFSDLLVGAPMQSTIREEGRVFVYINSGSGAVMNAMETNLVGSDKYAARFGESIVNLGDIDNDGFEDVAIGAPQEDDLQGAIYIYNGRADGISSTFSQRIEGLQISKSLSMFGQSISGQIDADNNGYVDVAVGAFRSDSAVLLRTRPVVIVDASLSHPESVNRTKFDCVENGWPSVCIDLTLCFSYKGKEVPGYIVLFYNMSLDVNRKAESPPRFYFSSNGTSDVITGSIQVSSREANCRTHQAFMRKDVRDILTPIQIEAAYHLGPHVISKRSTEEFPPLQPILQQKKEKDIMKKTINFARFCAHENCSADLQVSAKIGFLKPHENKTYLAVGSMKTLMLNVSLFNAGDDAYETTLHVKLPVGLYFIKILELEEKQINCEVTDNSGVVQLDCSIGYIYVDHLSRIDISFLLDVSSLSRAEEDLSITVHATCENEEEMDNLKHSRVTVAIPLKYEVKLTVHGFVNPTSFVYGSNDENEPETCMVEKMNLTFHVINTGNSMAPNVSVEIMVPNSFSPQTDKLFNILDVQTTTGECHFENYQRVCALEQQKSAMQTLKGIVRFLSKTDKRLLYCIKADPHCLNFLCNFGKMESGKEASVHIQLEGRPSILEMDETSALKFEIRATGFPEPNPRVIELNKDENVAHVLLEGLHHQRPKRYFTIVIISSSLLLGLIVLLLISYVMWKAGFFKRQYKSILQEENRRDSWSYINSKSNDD

Assay [8] is described as follows: calorie-restriction mimetic ROS inhibitors, yeast – validation compound set, pilot screen (AID 2706;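 active = superoxide response below 65% of plate, a cut near 3 SD across the whole screen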;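 also: yeast exposed to compound for one week at 30 degrees C before staining; 100% = mean of all compound wells on the same plate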). The conditions noted are these: S. cerevisiae aging, superoxide DHE fluorescence; at 10 µM; stronger effect = lower value.
In assay [9] the target is Beta-adrenergic receptor kinase 1 (Homo sapiens) (UniProt P25098). Kind of assay: GRK2 binders displacing RNA aptamer, biochemical, validation, human GRK2, bead flow cytometry (AID 488806;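 active = aptamer binding inhibition above 30%, about 3 SD of noise from non-fluorescent compounds; inactive = inhibition at or below 30%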). The conditions noted are these: bead-bound GRK2, FAM-aptamer displacement, at 10 µM, stronger effect = higher value.
Beta-adrenergic receptor kinase 1 (Homo sapiens), sequence (P25098 whole entry, looked up): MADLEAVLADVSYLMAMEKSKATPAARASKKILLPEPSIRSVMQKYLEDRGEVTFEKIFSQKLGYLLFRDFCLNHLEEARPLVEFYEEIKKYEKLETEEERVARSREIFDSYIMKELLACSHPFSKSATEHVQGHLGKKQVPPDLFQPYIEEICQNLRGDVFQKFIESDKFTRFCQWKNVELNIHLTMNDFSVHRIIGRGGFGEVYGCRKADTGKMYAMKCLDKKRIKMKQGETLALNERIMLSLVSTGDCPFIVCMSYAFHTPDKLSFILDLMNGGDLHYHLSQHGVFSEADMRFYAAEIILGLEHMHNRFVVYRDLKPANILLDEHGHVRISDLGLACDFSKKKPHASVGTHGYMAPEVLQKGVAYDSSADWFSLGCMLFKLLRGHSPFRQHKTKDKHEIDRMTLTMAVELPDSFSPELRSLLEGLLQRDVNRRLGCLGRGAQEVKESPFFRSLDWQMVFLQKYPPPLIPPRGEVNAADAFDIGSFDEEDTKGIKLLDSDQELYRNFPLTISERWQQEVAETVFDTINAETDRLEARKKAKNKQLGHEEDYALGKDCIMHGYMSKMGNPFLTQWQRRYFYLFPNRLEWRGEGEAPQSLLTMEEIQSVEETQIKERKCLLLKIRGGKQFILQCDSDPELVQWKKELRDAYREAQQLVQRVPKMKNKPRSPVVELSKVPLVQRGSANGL
The target in assay [10] is Beta-2 adrenergic receptor (Homo sapiens) (UniProt P07550). Put plainly: agonist-induced loss of surface beta2AR – cell-based, FAP fluorogen, flow cytometry, validation set, pilot screen (AID 504459;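 active = percent response above 42, roughly 3 SD of non-fluorescent test compounds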;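 also: agonist-driven loss of surface beta2AR via internalization measured by FAP dye flow cytometry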). The conditions noted are these: Am2.2-beta2AR cells, at 10 µM, stronger effect = higher value.
Beta-2 adrenergic receptor (Homo sapiens), sequence (P07550 whole entry, looked up): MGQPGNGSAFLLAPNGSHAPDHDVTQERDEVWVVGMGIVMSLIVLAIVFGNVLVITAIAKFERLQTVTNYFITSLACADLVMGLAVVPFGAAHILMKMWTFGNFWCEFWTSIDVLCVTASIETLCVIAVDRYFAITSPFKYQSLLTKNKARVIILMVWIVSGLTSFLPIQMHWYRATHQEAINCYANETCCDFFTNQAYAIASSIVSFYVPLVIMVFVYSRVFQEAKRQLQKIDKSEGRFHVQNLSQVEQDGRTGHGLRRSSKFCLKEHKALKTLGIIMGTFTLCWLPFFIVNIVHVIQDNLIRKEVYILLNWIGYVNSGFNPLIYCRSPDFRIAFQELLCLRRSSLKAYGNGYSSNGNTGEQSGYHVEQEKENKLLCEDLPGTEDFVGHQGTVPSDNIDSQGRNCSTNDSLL
Assay [11] addresses AP-2 complex subunit beta (Homo sapiens) (UniProt P63010). Put plainly: beta-arrestin/AP2 interaction blockers – biochemical, validation set, GST-AP2 beads, flow cytometry, pilot screen (AID 504541;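 active = inhibition above 54%, about 3 SD of non-fluorescent compounds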;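 also: AP2 carries R879A mutation and is captured from E. coli lysate; bead-bound FITC arrestin peptide fluorescence measuring arrestin peptide binding to AP2; 0% = DMSO wells and 100% = excess unlabeled arrestin peptide control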). The conditions noted are these: FITC arrestin peptide, at 10 µM, stronger effect = higher value, AP2 beta2 appendage fragment, R879A mutant.
A short description of assay [12]: cytosolic pH regulators acting via V-ATPase – S. cerevisiae, pHLuorin, HTS validation (AID 504600; in the data active = response above about 15%;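 also: plate controls were DMSO for no effect and reference compound for full effect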). The conditions noted are these: V-ATPase proton transport, at 10 µM, stronger effect = higher value.
The test system of assay [13] is anti-desmoglein-3 scFv antibody binding to human DSG3. Kind of assay: blockers of pathogenic pemphigus antibody–desmoglein-3 binding – biochemical, validation compound set, bead-based, flow cytometry, pilot screen (AID 588368;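 active = binding below the plate cutoff, the plate median minus 3 SD, with a reading above zero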;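 also: signal is the median channel fluorescence of bead-bound GFP antibody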). The conditions noted are these: Protein G beads, DSG3-Fc, scFv-GFP binding, at 10 µM, stronger effect = lower value.
A short description of assay [14]: Nile Red efflux blockade in pump-expressing yeast – validation compound set, multiplex, phenotypic, pilot screen (AID 588506;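 active = efflux inhibition above 0.42, the validation set average plus 4 SD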;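 also: Nile Red retained in cells so higher fluorescence means more efflux inhibition; 0 = negative control wells and 1 = enniatin B 25 µM full block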). The conditions noted are these: S. cerevisiae pump-expressing triplex, Nile Red efflux flow cytometry; at 10 µM; stronger effect = higher value; the pumps come from Candida albicans.
In assay [15] the target is ATP-binding cassette sub-family B member 6 (Homo sapiens) (UniProt Q9NP58). Put plainly: blockers of ABCB6-driven porphyrin uptake – K562-ABCB6 cells, flow cytometry, validation set, pilot screen (AID 588550;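 active = inhibition above the screen-wide mean plus 3 SD, about 51%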;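 also: 0% = DMSO wells and 100% = benzethonium chloride 70 µM positive control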). The conditions noted are these: K562-ABCB6 porphyrin accumulation, 1 h, at 10 µM, stronger effect = higher value.
ATP-binding cassette sub-family B member 6 (Homo sapiens), sequence (Q9NP58 whole entry, looked up): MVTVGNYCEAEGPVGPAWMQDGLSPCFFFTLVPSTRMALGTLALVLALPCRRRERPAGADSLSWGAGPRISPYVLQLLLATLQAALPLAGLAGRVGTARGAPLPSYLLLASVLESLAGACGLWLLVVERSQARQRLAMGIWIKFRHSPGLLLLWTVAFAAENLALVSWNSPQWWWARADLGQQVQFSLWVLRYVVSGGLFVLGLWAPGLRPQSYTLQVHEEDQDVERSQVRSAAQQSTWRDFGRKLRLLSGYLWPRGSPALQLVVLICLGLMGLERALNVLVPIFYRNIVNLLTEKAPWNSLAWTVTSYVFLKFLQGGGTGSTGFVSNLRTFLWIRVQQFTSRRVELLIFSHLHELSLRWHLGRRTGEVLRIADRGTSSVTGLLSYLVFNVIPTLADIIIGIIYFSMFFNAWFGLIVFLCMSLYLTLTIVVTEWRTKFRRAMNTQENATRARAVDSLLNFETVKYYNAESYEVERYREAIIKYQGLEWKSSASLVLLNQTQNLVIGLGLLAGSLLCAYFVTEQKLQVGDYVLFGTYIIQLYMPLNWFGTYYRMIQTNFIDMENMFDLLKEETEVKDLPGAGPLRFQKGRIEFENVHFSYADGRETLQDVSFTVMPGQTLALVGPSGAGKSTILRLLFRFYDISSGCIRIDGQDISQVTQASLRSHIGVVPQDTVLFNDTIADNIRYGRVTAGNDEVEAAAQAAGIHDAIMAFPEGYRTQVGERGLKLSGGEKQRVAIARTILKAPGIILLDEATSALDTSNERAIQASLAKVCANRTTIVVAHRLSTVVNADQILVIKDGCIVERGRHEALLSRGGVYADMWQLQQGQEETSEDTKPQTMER
Assay [16] is described as follows: AML differentiation inducers, ER-HoxA9 marrow cells – cell-based, GFP/MAC1 double positive, flow cytometry, validation set, primary screen (AID 588685;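 active = differentiation response of at least 50%, scaled between solvent and reference control, from cells with both markers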;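 also: compound exposure lasts four days before antibody staining and flow analysis; 0% = DMSO wells and 100% = 5 µM fulvestrant positive control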). The conditions noted are these: stronger effect = higher value, normalized: vehicle 0, fulvestrant 100.

AP-2 complex subunit beta (Homo sapiens), sequence (P63010 whole entry, looked up, the tested form may be a part, one chain of several): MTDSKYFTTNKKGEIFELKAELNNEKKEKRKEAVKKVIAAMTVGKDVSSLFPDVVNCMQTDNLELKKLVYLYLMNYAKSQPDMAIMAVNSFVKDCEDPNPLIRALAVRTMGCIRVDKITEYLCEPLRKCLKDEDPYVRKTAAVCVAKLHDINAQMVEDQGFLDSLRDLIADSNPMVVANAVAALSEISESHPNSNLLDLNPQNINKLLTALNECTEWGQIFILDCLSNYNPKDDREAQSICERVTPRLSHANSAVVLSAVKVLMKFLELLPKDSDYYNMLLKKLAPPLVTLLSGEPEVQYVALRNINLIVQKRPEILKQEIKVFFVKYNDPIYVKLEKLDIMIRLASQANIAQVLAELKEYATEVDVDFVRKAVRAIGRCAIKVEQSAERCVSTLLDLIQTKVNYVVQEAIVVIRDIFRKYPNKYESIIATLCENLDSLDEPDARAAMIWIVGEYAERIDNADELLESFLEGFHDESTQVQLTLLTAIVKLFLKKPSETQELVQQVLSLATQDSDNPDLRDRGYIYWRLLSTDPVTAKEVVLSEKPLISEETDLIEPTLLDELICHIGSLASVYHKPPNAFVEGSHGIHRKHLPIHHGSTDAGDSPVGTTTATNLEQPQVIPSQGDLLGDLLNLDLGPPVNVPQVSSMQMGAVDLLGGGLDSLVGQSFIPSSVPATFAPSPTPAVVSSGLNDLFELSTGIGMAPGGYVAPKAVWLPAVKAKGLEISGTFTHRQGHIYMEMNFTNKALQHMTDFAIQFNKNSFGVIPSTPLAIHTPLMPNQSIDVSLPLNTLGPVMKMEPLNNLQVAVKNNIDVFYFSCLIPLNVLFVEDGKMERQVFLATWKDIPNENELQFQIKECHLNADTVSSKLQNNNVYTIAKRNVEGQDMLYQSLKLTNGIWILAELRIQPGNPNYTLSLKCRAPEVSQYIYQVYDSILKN

For `CC(=O)C1=C(Nc2ccc(C)cc2)CC(C)(O)C(C(C)=O)C1c1ccco1` (stereo not given), the percent of DMSO control GFP in assay [1] is 105% (inactive). The GFP response vs DMSO is 104% (inactive) in assay [2] and 96.6% (inactive) in assay [4]. The percent response of DMSO control in assay [3] is 93.1% (inactive). Besides, the GFP response, % of DMSO in assay [5] was 97.2% (inactive). Moreover, the double positive events in assay [6] came out at 66.9%. Further, the vesicle binding response in [6] is 223% (inactive). Besides, the figures for the inhibition in assay [7], in [11] and in assay [15] were -9.79% (inactive), 36.9% (inactive) and -19% (inactive), respectively. The superoxide response (% of plate) in assay [8] is 103% (inactive). Moreover, in assay [9], the aptamer binding inhibition is 5% (inactive). The response in assay [10] is 0.66% (inactive); in assay [12], -0.29% (inactive). Also, in assay [13], the binding (% of control) was 105% (inactive). Moreover, the efflux inhibition (fraction of control) in assay [14] is 0.3 (inactive). Besides, in assay [16], the differentiation response was 14.9% (inactive).
Regarding `NC(=O)c1ncn([C@@H]2O[C@H](CO)[C@@H](O)[C@H]2O)c1O`, the percent of DMSO control GFP in [1] was 101% (inactive). Moreover, the GFP response vs DMSO was 103% (inactive) in assay [2] and 108% (inactive) in assay [4]. Also, in [3], the percent response of DMSO control is 96.7% (inactive). Also, in [5], the GFP response, % of DMSO was 98% (inactive). Besides, the double positive events in assay [6] was determined as 55.9%. Besides, in [6], the vesicle binding response is 164% (inactive). In addition, the inhibition in assay [7] was -16.8% (inactive); in assay [11], -16.1% (inactive); in assay [15] it was 3% (inactive). Moreover, in assay [8], the superoxide response (% of plate) is 109% (inactive). In addition, in assay [9], the aptamer binding inhibition is 1% (inactive). Also, the response in assay [10] is 3.75% (inactive); in assay [12], -4.18% (inactive). In addition, the binding (% of control) in [13] was 98.7% (inactive). The efflux inhibition (fraction of control) in assay [14] was -0.21 (inactive). Also, in assay [16], the differentiation response was -15.2% (inactive).
Turning to `N/C(Cc1ccc(Cl)cc1Cl)=N\OC(=O)c1ccc(Br)o1`, the percent of DMSO control GFP in assay [1] was 93.5% (inactive). Moreover, the GFP response vs DMSO in assay [2] is 128% (inactive); in assay [4] it was 167% (active). Besides, in assay [3], the percent response of DMSO control was 106% (inactive). Besides, the GFP response, % of DMSO in assay [5] was 43.5% (inactive). Moreover, the double positive events in [6] came to 52.1%. Besides, the vesicle binding response in assay [6] was 224% (inactive). Besides, the inhibition in [7] is -11.3% (inactive); in assay [11], -11% (inactive); in [15], 2% (inactive). Besides, the superoxide response (% of plate) in [8] is 124% (inactive). The aptamer binding inhibition in [9] is -2% (inactive). The response in assay [10] was 6.81% (inactive); in assay [12], 3.34% (inactive). For the same compound, the binding (% of control) in assay [13] was 105% (inactive). Further, in assay [14], the efflux inhibition (fraction of control) was -0.39 (inactive). In assay [16], the differentiation response is 2.4% (inactive).
With `COc1ccc(C2C(C#N)=C(N)Oc3cc(C)[nH]c(=O)c32)c(OC)c1OC` (stereo not given), in assay [1], the percent of DMSO control GFP is 88.2% (inactive). The GFP response vs DMSO in assay [2] is 117% (inactive); in [4], 78.1% (inactive). Further, the percent response of DMSO control in assay [3] is 92.6% (inactive). For the same compound, in [5], the GFP response, % of DMSO is 97% (inactive). The compound also registered a double positive events in assay [6] of 63.8%. Besides, the vesicle binding response in assay [6] was 168% (inactive). For the same compound, the inhibition in assay [7] is 14.2% (inactive); in [11], -3.85% (inactive); in assay [15] it was 10% (inactive). Also, the superoxide response (% of plate) in assay [8] is 97.7% (inactive). Also, in assay [9], the aptamer binding inhibition was 4% (inactive). For the same compound, the figures for the response in assay [10] and in assay [12] were -4.98% (inactive) and -1.92% (inactive), respectively. Further, the binding (% of control) in assay [13] is 109% (inactive). In addition, the efflux inhibition (fraction of control) in assay [14] was 0.16 (inactive). The differentiation response in [16] is 0% (inactive).
On to `CCN(CC)CCNC(=O)c1ccc(NC(C)=O)cc1`, for which the percent of DMSO control GFP in assay [1] is 99.4% (inactive). Besides, the GFP response vs DMSO in assay [2] is 108% (inactive) and 103% (inactive); in assay [4], 89.4% (inactive) and 90.7% (inactive). For the same compound, the percent response of DMSO control in [3] was 101% (inactive). Moreover, the GFP response, % of DMSO in assay [5] was 99.2% (inactive) and 100% (inactive). Besides, in assay [6], the double positive events is 63.2% and 61.4%. Further, the vesicle binding response in assay [6] was 4990% (inactive) and 247% (inactive). Moreover, the inhibition in [7] is 1.62% (inactive) and -0.45% (inactive); in assay [11], -11.4% (inactive) and 6.7% (inactive); in assay [15] it was -3% (inactive) and 3% (inactive). Further, the superoxide response (% of plate) in assay [8] was 100% (inactive) and 103% (inactive). Besides, the aptamer binding inhibition in assay [9] is 3% (inactive) and -3% (inactive). In addition, the response in assay [10] was -11.2% (inactive) and -2.15% (inactive); in assay [12], -1.96% (inactive) and 1.62% (inactive). Moreover, the binding (% of control) in assay [13] was 95.9% (inactive) and 97.4% (inactive). Moreover, in [14], the efflux inhibition (fraction of control) was 0.02 (inactive) and -0.04 (inactive). Further, the differentiation response in assay [16] is -6.6% (inactive) and 20.8% (inactive).
